In PubChem BioAssay (EPA / NIEHS):
Inconclusive results are not listed. Active and inactive are the calls of the source. How the source made its calls, unless noted: active means hit-call score of the fitted dose curve at least 0.9, where 1 is the maximum; inactive means score below 0.9.

Experiments:
[1] = biological target: Oxysterols receptor LXR-alpha (Homo sapiens) (UniProt Q13133); assay: ATG_LXRa_TRANS: Attagene TRANS-FACTORIAL HepG2 Assay for human Liver X Receptor alpha (LXRa) (AID 2282980; active means hit-call score of the fitted dose curve at least 0.9, where 1 is the maximum); conditions: HepG2 Attagene TRANS reporter, LXRa transactivation
Oxysterols receptor LXR-alpha (Homo sapiens), sequence (Q13133 whole entry, looked up, the tested form may be a part): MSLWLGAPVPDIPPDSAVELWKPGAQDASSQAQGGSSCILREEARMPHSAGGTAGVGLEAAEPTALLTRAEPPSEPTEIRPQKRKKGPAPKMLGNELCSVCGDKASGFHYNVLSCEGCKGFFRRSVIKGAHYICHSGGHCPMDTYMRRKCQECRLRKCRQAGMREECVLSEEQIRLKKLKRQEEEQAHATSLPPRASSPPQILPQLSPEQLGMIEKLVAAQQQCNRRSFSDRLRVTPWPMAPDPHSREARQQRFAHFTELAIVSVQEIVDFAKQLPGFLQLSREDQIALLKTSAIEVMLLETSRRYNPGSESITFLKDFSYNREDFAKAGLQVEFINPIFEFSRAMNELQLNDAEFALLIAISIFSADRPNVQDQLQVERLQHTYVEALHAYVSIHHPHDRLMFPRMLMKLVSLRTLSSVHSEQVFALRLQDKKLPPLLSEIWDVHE
Method in brief: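 In this multiplexed TRANS system, compounds act on HepG2 cells carrying GAL4-UAS reporter units and a receptor-GAL4 fusion for 24 h. Induced reporter RNA is amplified, fluorescently labelled and sized by capillary electrophoresis, with DMSO as baseline.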

[2] = biological target: Oxysterols receptor LXR-beta (Homo sapiens) (UniProt P55055); assay: ATG_LXRb_TRANS: Attagene TRANS-FACTORIAL HepG2 Assay for human Liver X Receptor beta (LXRb) (AID 2282981; active means hit-call score of the fitted dose curve at least 0.9, where 1 is the maximum); conditions: HepG2 Attagene TRANS GAL4-LXRb reporter, mRNA
Oxysterols receptor LXR-beta (Homo sapiens), sequence (P55055 whole entry, looked up, the tested form may be a part): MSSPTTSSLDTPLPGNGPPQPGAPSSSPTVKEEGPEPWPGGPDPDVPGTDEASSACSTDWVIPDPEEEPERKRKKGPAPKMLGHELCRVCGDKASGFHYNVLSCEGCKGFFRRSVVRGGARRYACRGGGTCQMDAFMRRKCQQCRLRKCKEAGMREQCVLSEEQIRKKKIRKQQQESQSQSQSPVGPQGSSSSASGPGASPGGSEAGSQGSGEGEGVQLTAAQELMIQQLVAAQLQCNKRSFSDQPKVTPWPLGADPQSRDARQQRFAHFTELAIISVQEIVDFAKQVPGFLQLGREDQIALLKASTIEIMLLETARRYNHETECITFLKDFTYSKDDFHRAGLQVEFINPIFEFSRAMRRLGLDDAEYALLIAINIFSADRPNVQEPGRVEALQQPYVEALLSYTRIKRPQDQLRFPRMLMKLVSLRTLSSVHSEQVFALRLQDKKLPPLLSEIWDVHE
Method in brief: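 HepG2 cells transiently transfected with multiple reporter transcription units carrying chimeric NR-Gal4 proteins acting on GAL4-UAS reporters; compound exposure 24 h. Reporter mRNA quantified by RT-PCR, 6-FAM labelling, HpaI digestion and capillary electrophoresis; gain of signal versus DMSO.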

[3] = biological target: Hepatocyte nuclear factor 4-alpha (Homo sapiens) (UniProt P41235); assay: ATG_HNF4a_TRANS: Attagene TRANS-FACTORIAL HepG2 Assay for human Hepatocyte Nuclear Factor 4 alpha (HNF4a) (AID 2282982; active means hit-call score of the fitted dose curve at least 0.9, where 1 is the maximum); conditions: HepG2 HNF4a transactivation reporter, mRNA readout
Hepatocyte nuclear factor 4-alpha (Homo sapiens), sequence (P41235 whole entry, looked up, the tested form may be a part): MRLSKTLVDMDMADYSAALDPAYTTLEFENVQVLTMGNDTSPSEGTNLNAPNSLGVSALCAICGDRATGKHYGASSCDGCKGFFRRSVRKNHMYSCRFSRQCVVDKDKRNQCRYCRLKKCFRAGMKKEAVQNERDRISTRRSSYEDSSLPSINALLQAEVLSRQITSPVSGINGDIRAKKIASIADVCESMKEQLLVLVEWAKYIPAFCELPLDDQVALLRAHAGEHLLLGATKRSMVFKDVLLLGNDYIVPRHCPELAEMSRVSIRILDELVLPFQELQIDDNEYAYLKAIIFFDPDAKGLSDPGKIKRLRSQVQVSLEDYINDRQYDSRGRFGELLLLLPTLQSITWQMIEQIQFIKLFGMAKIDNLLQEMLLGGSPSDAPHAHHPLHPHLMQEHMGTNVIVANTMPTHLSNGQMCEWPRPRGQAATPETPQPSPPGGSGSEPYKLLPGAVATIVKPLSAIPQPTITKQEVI
Method in brief: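 HepG2 cells transiently transfected with multiplexed GAL4-UAS reporter units responsive to chimeric NR-GAL4 proteins; compound exposure 24 h. Reporter mRNA quantified by RT-PCR, 6-FAM labelling, HpaI digestion and capillary electrophoresis; gain of signal versus DMSO baseline.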

[4] = ATG_M_32_TRANS: Attagene TRANS-FACTORIAL HepG2 Assay for M32 Transcription Factor (Internal Marker) (AID 2282984; active means hit-call score of the fitted dose curve at least 0.9, where 1 is the maximum); conditions: HepG2 Attagene TRANS M32 internal marker reporter
Method in brief: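 HepG2 cells transiently transfected with multiple GAL4-UAS reporter transcription units, dosed for 24 hours; reporter mRNA quantified by RT-PCR, 6-FAM primer extension, HpaI digestion and capillary electrophoresis. Gain-of-signal fitted versus DMSO baseline; internal background-control marker.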

[5] = biological target: Transcriptional activator Myb (Homo sapiens) (UniProt P10242); assay: ATG_Myb_CIS: Attagene CIS-FACTORIAL HepG2 Assay for human Myeloblastosis (Myb) Proto-Oncogene Transcription Factor (AID 2282986); conditions: HepG2 Attagene CIS-FACTORIAL Myb reporter transcription; actives raise or lower the signal
Transcriptional activator Myb (Homo sapiens), sequence (P10242 whole entry, looked up): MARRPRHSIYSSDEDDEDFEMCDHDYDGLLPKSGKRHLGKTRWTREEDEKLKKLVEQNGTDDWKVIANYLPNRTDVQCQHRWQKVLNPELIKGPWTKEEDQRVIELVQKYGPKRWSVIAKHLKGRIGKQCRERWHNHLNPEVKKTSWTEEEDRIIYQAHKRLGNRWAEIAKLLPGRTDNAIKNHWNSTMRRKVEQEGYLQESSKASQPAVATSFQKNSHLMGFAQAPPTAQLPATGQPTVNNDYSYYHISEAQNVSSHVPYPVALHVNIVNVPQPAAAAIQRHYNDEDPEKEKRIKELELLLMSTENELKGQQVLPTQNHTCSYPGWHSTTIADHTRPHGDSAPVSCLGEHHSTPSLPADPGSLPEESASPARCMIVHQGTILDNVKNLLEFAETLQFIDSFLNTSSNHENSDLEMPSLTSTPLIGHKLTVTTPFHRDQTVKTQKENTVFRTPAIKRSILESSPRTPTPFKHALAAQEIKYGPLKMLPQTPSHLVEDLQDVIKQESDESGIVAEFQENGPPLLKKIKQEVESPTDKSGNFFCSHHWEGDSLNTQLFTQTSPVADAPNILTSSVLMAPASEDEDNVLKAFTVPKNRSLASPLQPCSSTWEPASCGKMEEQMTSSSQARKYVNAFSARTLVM
Method in brief: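 Reporter transcript levels, quantified by fluorescent RT-PCR and capillary electrophoresis, serve as the read-out. Transfected HepG2 cells carrying cis-promoter reporter units are dosed for 24 hours, and curves are fitted bidirectionally against DMSO controls.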

[6] = ATG_NFI_CIS: Attagene CIS-FACTORIAL HepG2 Assay for human Nuclear Factor I (NFI) (AID 2282989); conditions: HepG2 cis-regulatory reporter, NFI response element transcription; actives raise or lower the signal
Method in brief: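 Endogenous TF activity in HepG2 cells transiently transfected with cis-element-driven multiplexed reporter units, read 24 h after dosing. Reporter mRNA quantified by RT-PCR, 6-FAM labelling, HpaI digestion and capillary electrophoresis; bidirectional fit versus DMSO.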

[7] = biological target: Myc proto-oncogene protein (Homo sapiens) (UniProt P01106); assay: ATG_Myc_CIS: Attagene CIS-FACTORIAL HepG2 Assay for human Myelocytomatosis (Myc) Proto-Oncogene Transcription Factor (AID 2282990); conditions: HepG2, Attagene cis-reporter transcription factor activity; actives raise or lower the signal
Myc proto-oncogene protein (Homo sapiens), sequence (P01106 whole entry, looked up): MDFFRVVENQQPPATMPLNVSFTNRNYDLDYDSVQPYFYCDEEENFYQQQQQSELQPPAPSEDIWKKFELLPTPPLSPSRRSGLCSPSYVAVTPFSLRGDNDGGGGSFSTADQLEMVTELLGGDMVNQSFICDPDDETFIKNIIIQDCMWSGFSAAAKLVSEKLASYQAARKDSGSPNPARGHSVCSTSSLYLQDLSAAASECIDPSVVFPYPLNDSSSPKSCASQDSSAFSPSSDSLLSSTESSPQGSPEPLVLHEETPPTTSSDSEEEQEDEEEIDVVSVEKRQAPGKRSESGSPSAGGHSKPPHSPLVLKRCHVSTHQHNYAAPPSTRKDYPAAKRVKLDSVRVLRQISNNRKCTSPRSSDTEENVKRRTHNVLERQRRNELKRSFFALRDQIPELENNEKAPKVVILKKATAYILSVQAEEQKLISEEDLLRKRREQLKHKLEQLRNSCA
Method in brief: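 DMSO-normalised, bidirectionally fitted reporter mRNA signal. HepG2 cells transfected with cis reporter constructs, treated 24 h; transcripts detected by RT-PCR, 6-FAM primer extension and CE.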

[8] = ATG_NRF2_ARE_CIS: Attagene CIS-FACTORIAL HepG2 Assay for human Nuclear Factor Erythroid 2 Related Factor 2 (NFR2) response to Antioxidant Response Elements (ARE) (AID 2282992); conditions: HepG2 Attagene ARE/NRF2 reporter, transcription factor activity; actives raise or lower the signal;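 on AC50: reporter mRNA level measured by RT-PCR and capillary electrophoresis fluorescence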
Method in brief: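 Cis-factorial assay: transfected HepG2 reporter library, 24 h dosing, mRNA readout via RT-PCR/CE; DMSO-referenced bidirectional analysis.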

[9] = ATG_Oct_MLP_CIS: Attagene CIS-FACTORIAL HepG2 Assay for human Octamer-Binding Transcription Factor (Oct) (AID 2282993); conditions: HepG2 Attagene cis-factorial Oct reporter, mRNA; actives raise or lower the signal
Method in brief: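 HepG2 cells transiently transfected with cis-element-driven reporter transcription units (endogenous TF activity); 24 h compound exposure. Reporter mRNA quantified by RT-PCR, 6-FAM labelling, HpaI digestion and capillary electrophoresis; bidirectional fit versus DMSO baseline.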

[10] = biological target: Bile acid receptor (Homo sapiens) (UniProt Q96RI1); assay: ATG_FXR_TRANS: Attagene TRANS-FACTORIAL HepG2 Assay for Farnesoid X Receptor (FXR) (AID 2282979; active means hit-call score of the fitted dose curve at least 0.9, where 1 is the maximum;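 further: hits raise reporter mRNA above DMSO so AC50 marks FXR activation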); conditions: HepG2 Attagene TRANS FXR-GAL4 reporter transcription
Bile acid receptor (Homo sapiens), sequence (Q96RI1 whole entry, looked up, the tested form may be a part): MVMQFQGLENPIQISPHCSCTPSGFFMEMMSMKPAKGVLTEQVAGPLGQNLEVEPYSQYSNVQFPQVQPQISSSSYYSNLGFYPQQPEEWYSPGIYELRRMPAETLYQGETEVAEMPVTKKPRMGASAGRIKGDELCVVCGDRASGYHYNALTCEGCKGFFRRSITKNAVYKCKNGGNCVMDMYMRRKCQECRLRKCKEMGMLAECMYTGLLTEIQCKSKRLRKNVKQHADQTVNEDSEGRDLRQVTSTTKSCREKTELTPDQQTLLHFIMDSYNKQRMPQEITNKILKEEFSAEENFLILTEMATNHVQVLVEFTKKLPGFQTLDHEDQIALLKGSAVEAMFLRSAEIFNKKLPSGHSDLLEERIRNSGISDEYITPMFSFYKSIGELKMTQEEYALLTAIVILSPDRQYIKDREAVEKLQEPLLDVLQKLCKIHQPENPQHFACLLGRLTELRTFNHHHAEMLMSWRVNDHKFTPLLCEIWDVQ
Method in brief: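 After 24 h chemical treatment of transfected HepG2 cells, GAL4-UAS reporter transcripts driven by an exogenous FXR-GAL4 fusion were measured by RT-PCR and capillary electrophoresis. Increases over DMSO were fitted.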

[11] = ATG_M_06_TRANS: Attagene TRANS-FACTORIAL HepG2 Assay for M06 Transcription Factor (Internal Marker) (AID 2282983; active means hit-call score of the fitted dose curve at least 0.9, where 1 is the maximum); conditions: HepG2 Attagene TRANS M06 internal marker reporter
Method in brief: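 Internal-marker background readout from a multiplexed TRANS reporter system in HepG2; 24 h dosing; mRNA induction quantified by RT-PCR plus capillary electrophoresis fluorescence; DMSO as negative control and baseline.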

[12] = biological target: Nuclear receptor subfamily 4 group A member 2 (Homo sapiens) (UniProt P43354); assay: ATG_NURR1_TRANS: Attagene TRANS-FACTORIAL HepG2 Assay for human Nuclear Receptor Related Protein 1 (NURR1) (AID 2282985; active means hit-call score of the fitted dose curve at least 0.9, where 1 is the maximum); conditions: HepG2 Attagene TRANS reporter, mRNA readout
Nuclear receptor subfamily 4 group A member 2 (Homo sapiens), sequence (P43354 whole entry, looked up, the tested form may be a part): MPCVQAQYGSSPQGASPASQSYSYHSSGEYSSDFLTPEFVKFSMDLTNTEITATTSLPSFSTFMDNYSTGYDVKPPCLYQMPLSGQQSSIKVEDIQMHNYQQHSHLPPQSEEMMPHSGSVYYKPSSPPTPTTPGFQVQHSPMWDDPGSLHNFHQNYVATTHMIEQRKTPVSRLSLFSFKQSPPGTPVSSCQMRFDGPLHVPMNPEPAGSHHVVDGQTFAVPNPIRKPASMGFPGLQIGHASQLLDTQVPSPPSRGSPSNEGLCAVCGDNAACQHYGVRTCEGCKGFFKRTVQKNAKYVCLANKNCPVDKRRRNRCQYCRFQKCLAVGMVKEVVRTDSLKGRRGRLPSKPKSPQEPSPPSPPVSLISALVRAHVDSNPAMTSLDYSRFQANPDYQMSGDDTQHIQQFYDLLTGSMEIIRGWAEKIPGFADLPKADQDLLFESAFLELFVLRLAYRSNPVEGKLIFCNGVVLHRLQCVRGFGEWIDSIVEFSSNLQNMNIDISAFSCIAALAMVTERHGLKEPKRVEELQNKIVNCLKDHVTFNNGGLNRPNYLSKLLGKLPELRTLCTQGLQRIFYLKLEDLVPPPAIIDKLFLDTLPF
Method in brief: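 HepG2 cells transiently transfected with GAL4-UAS reporter units and chimeric NR-Gal4 constructs; chemical exposure 24 h. Reporter mRNA quantified by RT-PCR, fluorescent labelling and capillary electrophoresis; gain of signal fitted relative to DMSO baseline.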

[13] = biological target: Nuclear respiratory factor 1 (Homo sapiens) (UniProt Q16656); assay: ATG_NRF1_CIS: Attagene CIS-FACTORIAL HepG2 Assay for human Nuclear Respiratory Factor 1 (NRF1) Orphan Gene (AID 2282987); conditions: HepG2 NRF1 cis-element reporter, Attagene multiplex; actives raise or lower the signal
Nuclear respiratory factor 1 (Homo sapiens), sequence (Q16656 whole entry, looked up): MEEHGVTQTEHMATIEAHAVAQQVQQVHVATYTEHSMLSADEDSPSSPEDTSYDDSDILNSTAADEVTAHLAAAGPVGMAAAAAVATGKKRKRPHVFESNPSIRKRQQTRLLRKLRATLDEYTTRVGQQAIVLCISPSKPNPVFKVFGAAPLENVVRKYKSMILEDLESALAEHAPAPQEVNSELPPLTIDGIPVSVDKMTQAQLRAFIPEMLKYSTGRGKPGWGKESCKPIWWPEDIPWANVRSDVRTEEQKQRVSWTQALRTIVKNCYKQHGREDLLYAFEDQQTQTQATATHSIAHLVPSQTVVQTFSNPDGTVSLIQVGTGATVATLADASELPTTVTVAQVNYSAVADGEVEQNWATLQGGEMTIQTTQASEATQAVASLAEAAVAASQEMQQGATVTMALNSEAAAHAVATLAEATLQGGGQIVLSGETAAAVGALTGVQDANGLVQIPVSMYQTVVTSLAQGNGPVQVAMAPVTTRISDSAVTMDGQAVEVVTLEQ
Method in brief: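 Multiplexed cis-reporter assay, HepG2 cells, 24 h treatment. Total RNA → oligo(dT) RT → PCR with reporter-specific primers → 6-FAM primer extension → HpaI cut → CE. Bidirectional fit vs DMSO.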

[14] = ATG_NF_kB_CIS: Attagene CIS-FACTORIAL HepG2 Assay for human Nuclear Factor Kappa B (NF-kB) (AID 2282991); conditions: HepG2 Attagene cis-factorial NF-kB reporter mRNA; actives raise or lower the signal
Method in brief: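 Transient MRTU transfection of human HepG2 liver cells → 24 h chemical exposure → total RNA, oligo(dT) RT → PCR, 6-FAM primer extension, HpaI digest 2 h 37 C → CE fragment analysis. Bidirectional fitting, DMSO negative control.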

[15] = biological target: Cellular tumor antigen p53 (Homo sapiens) (UniProt P04637); assay: ATG_p53_CIS: Attagene CIS-FACTORIAL HepG2 Assay for human p53 Transcription Factor (AID 2282994); conditions: HepG2 p53 cis-element reporter, Attagene mRNA; actives raise or lower the signal
Cellular tumor antigen p53 (Homo sapiens), sequence (P04637 whole entry, looked up): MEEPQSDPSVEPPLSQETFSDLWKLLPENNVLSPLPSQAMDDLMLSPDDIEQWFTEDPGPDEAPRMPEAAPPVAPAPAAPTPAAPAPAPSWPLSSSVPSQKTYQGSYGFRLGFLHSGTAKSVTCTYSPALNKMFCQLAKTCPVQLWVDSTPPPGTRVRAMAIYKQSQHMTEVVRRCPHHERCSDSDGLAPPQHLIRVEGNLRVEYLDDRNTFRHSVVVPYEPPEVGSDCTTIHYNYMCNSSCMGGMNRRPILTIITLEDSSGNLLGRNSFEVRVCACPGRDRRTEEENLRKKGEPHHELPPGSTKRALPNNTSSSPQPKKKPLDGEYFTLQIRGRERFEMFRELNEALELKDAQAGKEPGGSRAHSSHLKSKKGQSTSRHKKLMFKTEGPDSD
Method in brief: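 Using HepG2 hepatoma cells carrying cis-acting multiplexed reporters, mRNA induction is detected after a 24 h exposure. Gain- and loss-of-signal responses are fitted relative to DMSO-treated cells.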

[16] = BSK_3C_TissueFactor: BioMAP Diversity Plus: 3C Assay for Tissue Factor Biomarker Activity (AID 2282997); conditions: BioMAP 3C HUVEC, tissue factor biomarker readout; actives raise or lower the signal
Method in brief: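 Endothelial monolayers (human umbilical vein, primary) are dosed, incubated 24 h, and assayed for Tissue Factor by ELISA; DMSO serves as negative control for bidirectional fitting.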

[17] = BSK_3C_uPAR: BioMAP Diversity Plus: 3C Assay for Urokinase-type plasminogen activator receptor (uPAR) Biomarker Activity (AID 2282998); conditions: BioMAP 3C HUVEC, uPAR biomarker ELISA; actives raise or lower the signal
Method in brief: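 Primary human umbilical vein endothelial cells, 3C system; surface uPAR measured by ELISA 24 h after dosing. Cytotoxicity via SRB total protein in parallel cultures; bidirectional fit against DMSO.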

[18] = BSK_3C_VCAM1: BioMAP Diversity Plus: 3C Assay for Vascular cell adhesion molecule 1 (VCAM1) Biomarker Activity (AID 2282999); conditions: BioMAP 3C HUVEC, VCAM1 ELISA, cytokine-stimulated; actives raise or lower the signal
Method in brief: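 Human umbilical vein endothelial cells were dosed with compound for 24 h, after which cell-surface VCAM-1 was quantified by ELISA. Bidirectional curve fitting used DMSO as negative control and activity baseline.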

[19] = BSK_4H_Eotaxin3: BioMAP Diversity Plus: 4H Assay for Eotaxin 3 Biomarker Activity (AID 2283000); conditions: primary human endothelial cells (HUVEC); actives raise or lower the signal;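 on outcome: CCL26 protein level quantified by ELISA in parallel with SRB cytotoxicity check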
Method in brief: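 ELISA quantitation of CCL26 (Eotaxin-3) protein from chemically dosed human vascular endothelial cells at 24 h; increases and decreases both scored relative to DMSO-treated baseline.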

SMILES: CCc1ccccc1N
- outcome [1]: inactive
- outcome [2]: inactive
- outcome [3]: inactive
- outcome [4]: inactive
- outcome [5]: inactive
- outcome [6]: inactive
- outcome [7]: inactive
- outcome [8]: inactive
- outcome [9]: inactive

SMILES: COP(=O)(OC)O/C(=C\Cl)c1cc(Cl)c(Cl)cc1Cl
- outcome [10]: inactive
- outcome [11]: inactive
- outcome [4]: inactive
- AC50 [12]: 115 µM (active)
- AC50 [5]: 170 µM (active)
- AC50 [13]: 66.2 µM (active)
- outcome [6]: inactive
- AC50 [7]: 180 µM (active)
- outcome [14]: inactive
- AC50 [8]: 25.8 µM (active)
- AC50 [15]: 161 µM (active)

SMILES: CC(=O)C(Cl)C(=O)N(C)C (stereo unspecified)
- outcome [1]: inactive
- outcome [2]: inactive
- outcome [3]: inactive
- outcome [11]: inactive
- outcome [4]: inactive
- outcome [12]: inactive
- outcome [5]: inactive
- outcome [13]: inactive
- outcome [6]: inactive
- outcome [7]: inactive
- AC50 [8]: 25.9 µM (active)
- outcome [9]: inactive
- AC50 [16]: 5.13 µM (active)
- AC50 [17]: 30.1 µM (active)
- AC50 [18]: 20 µM (active)
- AC50 [19]: 21.6 µM (active)

SMILES: Cc1ccc(N)cc1Cl
- outcome [1]: inactive
- outcome [2]: inactive
- outcome [11]: inactive
- outcome [5]: inactive
- outcome [13]: inactive
- outcome [6]: inactive
- outcome [7]: inactive
- outcome [14]: inactive
- outcome [8]: inactive
- outcome [9]: inactive

SMILES: CC(C)(OO)c1ccccc1
- outcome [10]: inactive
- outcome [4]: inactive
- outcome [5]: inactive
- outcome [13]: inactive
- outcome [6]: inactive
- outcome [7]: inactive
- outcome [14]: inactive
- outcome [8]: inactive
- outcome [9]: inactive
- outcome [15]: inactive
- outcome [16]: inactive
- outcome [17]: inactive
- outcome [18]: inactive
- outcome [19]: inactive

SMILES: N#Cc1ccccn1
- outcome [1]: inactive
- outcome [2]: inactive
- outcome [3]: inactive
- outcome [11]: inactive
- outcome [4]: inactive
- outcome [12]: inactive
- outcome [5]: inactive
- outcome [13]: inactive
- outcome [6]: inactive
- outcome [7]: inactive
- outcome [14]: inactive
- outcome [8]: inactive
- outcome [9]: inactive
- outcome [15]: inactive

SMILES: O=[N+]([O-])c1ccc2c3c(cccc13)CC2
- outcome [10]: inactive
- outcome [3]: inactive
- outcome [4]: inactive
- outcome [5]: inactive
- outcome [6]: inactive
- outcome [7]: inactive
- outcome [14]: inactive
- AC50 [8]: 6.63 µM (active)
- outcome [9]: inactive
- outcome [15]: inactive
- outcome [16]: inactive
- AC50 [17]: 20 µM (active)
- outcome [18]: inactive
- outcome [19]: inactive

SMILES: COc1ccccc1OC
- outcome [1]: inactive
- outcome [2]: inactive
- outcome [3]: inactive
- outcome [11]: inactive
- outcome [4]: inactive
- outcome [12]: inactive
- outcome [5]: inactive
- outcome [6]: inactive
- outcome [7]: inactive
- outcome [14]: inactive
- outcome [8]: inactive
- outcome [9]: inactive
- outcome [15]: inactive

SMILES: O=c1[nH]c(=O)[nH]c(=O)[nH]1
- outcome [1]: inactive
- outcome [2]: inactive
- outcome [3]: inactive
- outcome [4]: inactive
- outcome [12]: inactive
- outcome [5]: inactive
- outcome [13]: inactive
- outcome [6]: inactive
- outcome [7]: inactive
- outcome [14]: inactive
- outcome [8]: inactive
- outcome [15]: inactive
- outcome [16]: inactive
- outcome [17]: inactive
- outcome [18]: inactive
- outcome [19]: inactive

SMILES: CCC(=O)c1ccccc1
- outcome [10]: inactive
- outcome [11]: inactive
- outcome [4]: inactive
- outcome [5]: inactive
- outcome [6]: inactive
- outcome [7]: inactive
- outcome [14]: inactive
- outcome [8]: inactive
- outcome [15]: inactive
